From ChEMBL document CHEMBL3433997, “St. Jude Leishmania screening dataset” (2016) come the findings set out here.

For the first assay, the target named is Solute carrier family 2, facilitated glucose transporter member 1 (Homo sapiens) (UniProt P11166). Nature of the assay: ST_JUDE_LEISH: Cytotoxicity at 2uM final concentration against transgenic Leishmania Mexicana promastigotes LmGLUT1 that are glucose transport deficient and complemented with the human glucose transporter GLUT1. Activity is measured by DNA content using SYBR green in vitro. Type of assay: functional.
Chain of Solute carrier family 2, facilitated glucose transporter member 1 (Homo sapiens) (P11166 whole entry): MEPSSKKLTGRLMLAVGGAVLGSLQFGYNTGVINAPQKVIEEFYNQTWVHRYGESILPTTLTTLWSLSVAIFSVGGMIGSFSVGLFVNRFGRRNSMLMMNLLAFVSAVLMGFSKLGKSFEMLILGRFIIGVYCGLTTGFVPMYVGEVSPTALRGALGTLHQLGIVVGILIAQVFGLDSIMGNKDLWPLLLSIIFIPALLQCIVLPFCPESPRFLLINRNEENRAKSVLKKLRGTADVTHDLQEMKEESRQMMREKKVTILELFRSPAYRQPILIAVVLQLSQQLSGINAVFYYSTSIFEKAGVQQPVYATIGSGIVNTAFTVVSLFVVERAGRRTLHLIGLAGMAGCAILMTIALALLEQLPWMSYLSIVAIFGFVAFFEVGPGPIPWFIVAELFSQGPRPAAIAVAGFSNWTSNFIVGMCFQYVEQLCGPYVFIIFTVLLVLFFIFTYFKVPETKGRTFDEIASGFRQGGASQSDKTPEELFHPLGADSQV
In general, inhibition refers to the drop in the measured response relative to a control, in per cent. As for `COc1ccc(CNC2CCN(C)CC2)cc1-c1ccc(S(=O)(=O)NC2CCC2)cc1`, the inhibition was 2.91%.

Take `COc1ccc(CN(C)CC(O)COc2ccc(NC(=O)c3cccc4c(=O)c5cccc(OC)c5[nH]c34)cc2)cc1OC` (stereo not drawn): the inhibition is 7.62%.

With `O=C(NC1CCN(CCCOc2ccnc3cc(Cl)ccc23)C1)c1ccc(Br)cc1` (stereo not drawn), the inhibition was found to be 9.74%.

In the case of `Cc1ccc(NC(=O)c2ccc3ncccc3c2)cc1OC1CCN(CCC(C)C)C1` (stereo not drawn), the inhibition was 2.61%.

In the case of `CC(C)(C)c1ccc(NC(=O)c2cccc(CN3CCCN(Cc4cccc(O)c4)CC3)c2)cc1`, the inhibition stood at 6.18%.

In the case of `Cc1cccc2nc(-c3cccc(-c4ccc(NC(=O)Nc5ccc6c(c5)OCO6)cc4)c3)[nH]c12`, the inhibition was found to be 1.72%.

For the compound `O=C(Nc1ccc(Cl)c(Cl)c1)N[C@H]1CCN(CCCCCNC(=O)C2CC2c2ccc(Cl)c(Cl)c2)C1` (stereo partly drawn), the inhibition was 12.3%.

Regarding `COc1cc(C(F)(F)F)nc2c(CNCCCNc3cc(=O)c4ccccc4[nH]3)scc12`, the inhibition turned out to be 0.84%.

Regarding `Cc1nc(Nc2cc(Cl)ccc2O)nc(Nc2cc(Cl)ccc2O)c1[N+](=O)[O-]`, the inhibition is 4.36%.

As to `CCc1c(CCNCCc2cccc(CCNCCc3ccc(OC)c(OC)c3CC)c2)ccc(OC)c1OC`, the inhibition was 2.06%.

On to `Cc1cccc(CNc2nc(C)cc(N[C@@H](Cc3ccccc3)C(=O)NC3CCCC3)n2)c1`, for which the inhibition came to 16.1%.

For the compound `O=C(CCOc1ccccc1)NCC1CCCO1` (stereo not drawn), the inhibition worked out at 1.87%.

For the compound `O=C(Nc1ccc(Cn2ncc(N3CCCNCC3)c(Cl)c2=O)cc1)Nc1ccc(SC(F)(F)F)cc1`, the inhibition came to 3.57%.

Regarding `CCCn1c(O)nnc1SCC(=O)Nc1cc(C(F)(F)F)ccc1Cl`, the inhibition is 6.43%.

Turning to `N#Cc1ccc(-c2ccc(C(=O)Nc3ccc4c(c3)CCN(C3CCC3)CC4)nc2)cc1`, the inhibition is 3.57%.

As for `CCOc1cc[nH]c(=O)n1`, the inhibition was -0.65%.

For the compound `COc1cc2nc(N3CCN(C(=O)c4c(Cl)nsc4-c4ccccc4Cl)CC3)nc(N)c2cc1OC`, the inhibition turned out to be 10.5%.

Regarding `CCCOc1ccc(N2C(N)=NC(N)=NC2(C)C)cc1`, the inhibition turned out to be 3.43%.

As to `COc1cccc(CN2CCCC(OC(c3ccc(F)cc3)c3ccc(F)cc3)C2)c1O` (stereo not drawn), the inhibition is 0.04%.

Turning to `COc1ccccc1C1CCN(C2CCC(NC(=O)c3cc4cc(C(C)C)ccc4[nH]3)CC2)CC1` (stereo not drawn), the inhibition was -0.19%.

As to `OCC1CCCCN1Cc1cccc(-c2cccc(-c3nc4ccccc4[nH]3)c2)c1` (stereo not drawn), the inhibition was 6.6%.

As for `CCn1c(-c2nonc2N)nc2cnc(Oc3cccc(NC(=O)c4ccc(OCCN5CCCCC5)cc4)c3)cc21`, the inhibition came to 17.2%.

In the case of `Cc1cc(Nc2ccc(O)cc2)nc2cc(O)ccc12`, the inhibition is 3.16%.

Regarding `CN(C)CCC1CCN(CCS(=O)(=O)c2cccc(Nc3ncc(-c4cccc(F)c4)cn3)c2)CC1`, the inhibition is -2.08%.

In the case of `COc1ccc(-c2ccc(S(=O)(=O)Nc3cc4c(cc3OC(C)C)CCN(C)CC4)cc2)cc1`, the inhibition stood at 1.81%.

For the compound `FC(F)(F)c1ccc2[nH]ccc(=NN=Cc3cccnc3)c2c1`, the inhibition was 1.46%.

Turning to `CN(C)CCOc1ccc2nc(-c3cccc(OCc4ccccc4)c3)[nH]c2c1C#N`, the inhibition amounted to 2.41%.

As for `CCOc1ccc(NC(=O)c2cccc(CN3CCCN(Cc4cccc(O)c4)CC3)c2)cc1`, the inhibition is -0.94%.

The target in a further assay is Hexose transporter 1 (Plasmodium falciparum) (UniProt O97467). Nature of the assay: ST_JUDE_LEISH: Cytotoxicity at 2uM final concentration against transgenic Leishmania Mexicana promastigotes LmPfHT that are glucose transport deficient and complemented with the Plasmodium falciparum hexose transporter. Activity is measured by DNA content using SYBR green in vitro. Type of assay: functional.
Consider `CNC(=O)c1cnc(Nc2ccc3[nH]c(=O)[nH]c3c2)nc1Nc1cccc(OC(C)C)c1`, for which the inhibition was -0.76%.

On to `Oc1ccc(CCNc2nc(NCCCOc3cc(CN4CCCCC4)ccc3F)nc(N3CCNCC3)n2)cc1`, for which the inhibition came to 4.72%.

`O=C(O)C[C@H](NC(=O)c1cc(-c2ccc3c(c2)OCO3)no1)C(=O)O.O=C(O)C[C@H](NC(=O)c1conc1-c1ccc2c(c1)OCO2)C(=O)O`: the inhibition was -1.07%.

Regarding `Clc1ccc(C2CCN(CCCOc3ccc4c(c3)CCNCC4)CC2)cc1`, the inhibition is 40.9%.

Regarding `COC1CCC(C(=O)Nc2ccc(-c3cccc(-c4nc5cccc(C)c5[nH]4)c3)cc2)CC1` (stereo not drawn), the inhibition was determined as 4.3%.

`CN1CCN(CCCN(Cc2csc(-c3ccc(CNCc4ccccc4)cc3)n2)S(=O)(=O)c2ccccc2)CC1`: the inhibition was 15.3%.

Take `C=C[C@]1(C)C[C@@H](OC(=O)CNC[C@@H](O)CN2C[C@H](c3ccnc4ccc(OC)nc34)OC2=O)[C@@]2(C)[C@@H]3C(=O)CC[C@@]3(CC[C@@H]2C)[C@@H](C)[C@@H]1O`: the inhibition is 1.68%.

Take `Cc1cc(N2CCOCC2)nc(Nc2ccc(NC(=O)Nc3ccc(F)cc3)cc2)n1`: the inhibition is -2.91%.

As to `O=C(NCCN1CCCCC1)c1cc2cc(-c3ccccc3)ccc2n1S(=O)(=O)c1ccccc1`, the inhibition worked out at 74.7%.

In the case of `O=C1CN(C(=O)CCC2CCCC2)C(c2ccc(F)cc2)c2cc(F)ccc2N1` (stereo not drawn), the inhibition was 3.45%.

In the case of `Cn1cncc1CCN(Cc1ccc(-c2ccc(C(F)(F)F)cc2)cc1)C(=O)Cn1c(CCc2cccc(F)c2F)cc(=O)c2cccnc21`, the inhibition was 2.38%.

On to `CC(C)CCN1CCC(Oc2cccc(NC(=O)c3ccc(C(F)(F)F)cc3)c2)CC1`, for which the inhibition was -0.13%.

For `COc1ccc(CNC2CCN(C)CC2)cc1-c1ccc(S(=O)(=O)NC2CCC2)cc1`, the inhibition worked out at 2.71%.

On to `COc1ccc(CN(C)CC(O)COc2ccc(NC(=O)c3cccc4c(=O)c5cccc(OC)c5[nH]c34)cc2)cc1OC` (stereo not drawn), for which the inhibition was determined as 3.04%.

For `O=C(NC1CCN(CCCOc2ccnc3cc(Cl)ccc23)C1)c1ccc(Br)cc1` (stereo not drawn), the inhibition stood at 7.84%.

As for `Cc1ccc(NC(=O)c2ccc3ncccc3c2)cc1OC1CCN(CCC(C)C)C1` (stereo not drawn), the inhibition turned out to be 3.22%.

As for `CC(C)(C)c1ccc(NC(=O)c2cccc(CN3CCCN(Cc4cccc(O)c4)CC3)c2)cc1`, the inhibition is 6.24%.

On to `Cc1cccc2nc(-c3cccc(-c4ccc(NC(=O)Nc5ccc6c(c5)OCO6)cc4)c3)[nH]c12`, for which the inhibition was determined as 0.05%.

For the compound `O=C(Nc1ccc(Cl)c(Cl)c1)N[C@H]1CCN(CCCCCNC(=O)C2CC2c2ccc(Cl)c(Cl)c2)C1` (stereo partly drawn), the inhibition came to 8.71%.

On to `COc1cc(C(F)(F)F)nc2c(CNCCCNc3cc(=O)c4ccccc4[nH]3)scc12`, for which the inhibition worked out at 0.13%.

Regarding `Cc1nc(Nc2cc(Cl)ccc2O)nc(Nc2cc(Cl)ccc2O)c1[N+](=O)[O-]`, the inhibition worked out at 3.14%.

With `CCc1c(CCNCCc2cccc(CCNCCc3ccc(OC)c(OC)c3CC)c2)ccc(OC)c1OC`, the inhibition is -1.49%.

With `Cc1cccc(CNc2nc(C)cc(N[C@@H](Cc3ccccc3)C(=O)NC3CCCC3)n2)c1`, the inhibition was 12.4%.

Turning to `O=C(CCOc1ccccc1)NCC1CCCO1` (stereo not drawn), the inhibition was -0.04%.

Consider `O=C(Nc1ccc(Cn2ncc(N3CCCNCC3)c(Cl)c2=O)cc1)Nc1ccc(SC(F)(F)F)cc1`, for which the inhibition was 10.1%.

In the case of `CCCn1c(O)nnc1SCC(=O)Nc1cc(C(F)(F)F)ccc1Cl`, the inhibition is 4.55%.

Take `N#Cc1ccc(-c2ccc(C(=O)Nc3ccc4c(c3)CCN(C3CCC3)CC4)nc2)cc1`: the inhibition stood at 3.06%.

Take `CCOc1cc[nH]c(=O)n1`: the inhibition turned out to be 2.36%.

Turning to `COc1cc2nc(N3CCN(C(=O)c4c(Cl)nsc4-c4ccccc4Cl)CC3)nc(N)c2cc1OC`, the inhibition is 8.35%.

`CCCOc1ccc(N2C(N)=NC(N)=NC2(C)C)cc1`: the inhibition worked out at 1.16%.

Regarding `COc1cccc(CN2CCCC(OC(c3ccc(F)cc3)c3ccc(F)cc3)C2)c1O` (stereo not drawn), the inhibition is 0.76%.

Turning to `COc1ccccc1C1CCN(C2CCC(NC(=O)c3cc4cc(C(C)C)ccc4[nH]3)CC2)CC1` (stereo not drawn), the inhibition turned out to be 0.03%.

As to `OCC1CCCCN1Cc1cccc(-c2cccc(-c3nc4ccccc4[nH]3)c2)c1` (stereo not drawn), the inhibition was 4.14%.

Consider `CCn1c(-c2nonc2N)nc2cnc(Oc3cccc(NC(=O)c4ccc(OCCN5CCCCC5)cc4)c3)cc21`, for which the inhibition is 28.1%.

In the case of `Cc1cc(Nc2ccc(O)cc2)nc2cc(O)ccc12`, the inhibition came out at 1.93%.

Take `CN(C)CCC1CCN(CCS(=O)(=O)c2cccc(Nc3ncc(-c4cccc(F)c4)cn3)c2)CC1`: the inhibition turned out to be 0.49%.

As to `COc1ccc(-c2ccc(S(=O)(=O)Nc3cc4c(cc3OC(C)C)CCN(C)CC4)cc2)cc1`, the inhibition was 2.48%.

In the case of `FC(F)(F)c1ccc2[nH]ccc(=NN=Cc3cccnc3)c2c1`, the inhibition stood at 1.75%.

Regarding `CN(C)CCOc1ccc2nc(-c3cccc(OCc4ccccc4)c3)[nH]c2c1C#N`, the inhibition stood at 1.25%.

As to `CCOc1ccc(NC(=O)c2cccc(CN3CCCN(Cc4cccc(O)c4)CC3)c2)cc1`, the inhibition worked out at 0.07%.
